# Measured values: PubChem BioAssay (EPA / NIEHS)
# Results filed as inconclusive are left out. Active and inactive are the calls of the source. How the source made its calls: active means hit-call score of the fitted dose curve at least 0.9, where 1 is the maximum; inconclusive means response in the unintended direction; inactive means score below 0.9.
# What was measured:
# [1] = ATG_XTT_Cytotoxicity: Cytotoxicity Assessment in the Attagene TRANS-FACTORIAL HepG2 Assay (AID 2283584)
# Procedure, shortened: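 Transfect HepG2 with GAL4-UAS reporter units, dose compound, incubate 24 h, then measure viable cell number by XTT. Fit concentration response against DMSO baseline.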
# [2] = TOX21_p53_BLA_p2_viability: Viability Assessment in the Tox21 HCT-116 p53 Agonism Beta-lactamase Assay, Phase 2 (AID 2283591);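 further: compound exposure lasted 16 h at 37 °C; actives lower the ATP signal meaning cytotoxicity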
# Procedure, shortened: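 HCT-116 p53-bla cells (4000/well) rested 5 h at 37C, then received compounds in DMSO (217-fold dilution) for 16 h at 37C, 5% CO2. After the CCF4 read, CellTiter-Glo was added; ATP luminescence was read after 30 min at room temperature.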
# [3] = target: Cellular tumor antigen p53 (Homo sapiens) (UniProt P04637); assay: TOX21_p53_BLA_p2_ratio: Tox21 HCT-116 p53 Agonism Beta-lactamase Assay, Ratio, Phase 2 (AID 2283592)
# Procedure, shortened: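 Cleaved-to-uncleaved substrate ratio (460 vs 530 nm) measured in HCT116 cells with an inducible beta-lactamase reporter linked to p53 activity. Compounds incubated 16 h at 37C before 2 h room-temperature CCF4-AM loading.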
# [4] = TOX21_p53_BLA_p3_viability: Viability Assessment in the Tox21 HCT-116 p53 Agonism Beta-lactamase Assay, Phase 3 (AID 2283593);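 further: cells exposed to compound for 16 h before reading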
# Procedure, shortened: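 HCT-116 cells (4000/well) rested 5 h at 37C, then got DMSO compounds by pin tool (217-fold dilution) for 16 h at 37C, 5% CO2. After the bla read, CellTiter-Glo was added and luminescence read at 30 min, room temperature.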
# [5] = TOX21_p53_BLA_p5_viability: Viability Assessment in the Tox21 HCT-116 p53 Agonism Beta-lactamase Assay, Phase 5 (AID 2283600)
# Procedure, shortened: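 Viability is taken from cellular ATP content, measured by luciferase luminescence in the same wells after the beta-lactamase ratio read. Cells are seeded at 4000 per well and exposed to DMSO-dissolved compounds, diluted 217-fold, for 16 h.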
# [6] = target: Cellular tumor antigen p53 (Homo sapiens) (UniProt P04637); assay: TOX21_p53_BLA_p4_ratio: Tox21 HCT-116 p53 Agonism Beta-lactamase Assay, Ratio, Phase 4 (AID 2283601)
# Procedure, shortened: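 HCT116 cells carrying an inducible beta-lactamase reporter were plated at 4000 cells/well, rested 5 h, then exposed to compounds in DMSO (217-fold dilution) for 16 h at 37C. CCF4-AM substrate was loaded 2 h at room temperature; 460/530 nm emission ratio scored gain-of-signal versus DMSO.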
# [7] = target: Cellular tumor antigen p53 (Homo sapiens) (UniProt P04637); assay: TOX21_p53_BLA_p3_ratio: Tox21 HCT-116 p53 Agonism Beta-lactamase Assay, Ratio, Phase 3 (AID 2283596)
# Procedure, shortened: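 Cells were seeded at 4000/well, rested 5 h at 37C, then dosed with DMSO compound solutions (217-fold dilution) for 16 h. CCF4-AM substrate was loaded for 2 h at room temperature, and the 460/530 nm emission ratio was fitted for gain of signal versus DMSO.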
# [8] = TOX21_p53_BLA_p4_viability: Viability Assessment in the Tox21 HCT-116 p53 Agonism Beta-lactamase Assay, Phase 4 (AID 2283597);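 further: hits lower the luminescence signal meaning cytotoxicity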
# Procedure, shortened: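 Viability is taken as cellular ATP: after 16 h compound exposure of HCT116 cells and a 2 h room-temperature CCF4-AM substrate step, CellTiter-Glo reagent is added and luminescence is measured 30 min later.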
# [9] = target: Cellular tumor antigen p53 (Homo sapiens) (UniProt P04637); assay: TOX21_p53_BLA_p5_ratio: Tox21 HCT-116 p53 Agonism Beta-lactamase Assay, Ratio, Phase 5 (AID 2283599)
# Procedure, shortened: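 HCT-116 cells carrying a p53-inducible beta-lactamase reporter were seeded at 4000 cells/well and dosed after 5 h with compound in DMSO (217-fold dilution). After 16 h at 37C, CCF4-AM substrate was added for 2 h, and the 460/530 nm emission ratio was scored as gain-of-signal versus DMSO.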
# Sequence of Cellular tumor antigen p53 (Homo sapiens) (P04637 whole entry, looked up): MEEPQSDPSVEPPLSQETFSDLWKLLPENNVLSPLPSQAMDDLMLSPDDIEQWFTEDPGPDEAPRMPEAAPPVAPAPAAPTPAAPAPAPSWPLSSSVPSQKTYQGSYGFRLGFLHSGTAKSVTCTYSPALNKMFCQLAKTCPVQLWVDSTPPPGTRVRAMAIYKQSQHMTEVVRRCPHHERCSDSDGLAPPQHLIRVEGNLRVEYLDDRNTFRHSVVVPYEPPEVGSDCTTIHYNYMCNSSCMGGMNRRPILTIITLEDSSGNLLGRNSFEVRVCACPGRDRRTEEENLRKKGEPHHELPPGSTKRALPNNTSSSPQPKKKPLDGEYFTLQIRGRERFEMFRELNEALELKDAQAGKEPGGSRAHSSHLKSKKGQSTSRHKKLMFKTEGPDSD
Structure (SMILES),outcome [1],outcome [2],outcome [3],outcome [4],outcome [5],outcome [6],outcome [7],outcome [8],outcome [9],AC50 [2],AC50 [4],AC50 [5]
COc1cccc(OC)c1,inactive,inactive,inactive,inactive,inactive,inactive,,,,,,
N#Cc1ccccc1,inactive,inactive,inactive,,inactive,inactive,inactive,inactive,inactive,,,
CC(=O)OCC=Cc1ccccc1,inactive,inactive,inactive,inactive,,inactive,,inactive,,,,
CC1CCC2CC1C2(C)C (stereo not drawn),inactive,inactive,inactive,,inactive,,inactive,,inactive,,,
CC(=O)OCCOC(C)=O,inactive,inactive,inactive,inactive,inactive,inactive,,inactive,inactive,,,
CCCCCCCCCC=O,inactive,inactive,inactive,inactive,inactive,inactive,inactive,,,,,
CCCCC(CC)COC(=O)/C=C\C(=O)OCC(CC)CCCC (stereo not drawn),inactive,inactive,inactive,inactive,,inactive,,inactive,inactive,,,
CO[Si](C)(OC)c1ccccc1,inactive,inactive,inactive,inactive,inactive,inactive,inactive,,,,,
CC(=O)C(C)=O,inactive,inactive,inactive,inactive,inactive,inactive,,,,,,
CC1(C)[C@@H]2CC[C@@]1(C)[C@H](O)C2,inactive,inactive,inactive,,,,inactive,,,,,
CCN(CC)c1ccc(C(=C2C=CC(=[N+](CC)CC)C=C2)c2ccc(S(=O)(=O)O)cc2S(=O)(=O)[O-])cc1,inactive,,inactive,,,,inactive,,,26.5 µM (active),23.1 µM (active),36.1 µM (active)
Nc1cc([N+](=O)[O-])ccc1O,inactive,inactive,inactive,,inactive,inactive,inactive,,inactive,,,
CCCCO,inactive,inactive,inactive,,inactive,inactive,inactive,inactive,inactive,,,
CCCCCCCCCCCCCCCC(=O)O,inactive,inactive,inactive,inactive,inactive,inactive,,,inactive,,,
